Results reported in the supplement of paper PMC10849652.
Targets with a hit are over-represented here; the source holds about 7,900 in all. About 0.6% of all pairs of compound and target were hits.

Legend:
Assay in all cases: log2 fold change, soluble protein after heating vs DMSO (PISA); higher = thermal stabilisation; K562 cells, 10 uM, 30 min; active = over 0.2 and 3.5 SD of the protein, either way, in both replicates (recomputed)
[1] = compound: C1COCCN1CCN2C3=CC=CC=C3N=C2NC(=O)C4=CC(=CC=C4)[N+](=O)[O-] [IRAK-1-4 Inhibitor I]
Summary of the method: (§1)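 Values are thermal stability changes relative to control samples and are taken from duplicates. They are stated as log2 fold changes. Before quantification by TMTpro 16plex LC-MS/MS with equalised channel sums, K562 cells at 2×10^6 cells/mL were treated with 10 μM compound for 30 min, heated in aliquots for 3 min across 48°C-58°C, pooled, extracted in PBS with 0.5% NP-40 at 4°C, and centrifuged at 21,000xg for 90 min to give the soluble supernatant.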

[2] = compound: C=CC(=O)N1CCC[C@@H](n2nc(-c3ccc(Oc4ccccc4)cc3)c3c(N)ncnc32)C1 [ibrutinib]
Summary of the method: as §1

[3] = compound: CC(=O)c1cnc2ccc(-c3cc(Cl)c(O)c(Cl)c3)nc2c1N[C@H]1CC[C@H](CN(C)C)CC1
Summary of the method: as §1

[4] = compound: CC(C)(C)Cn1c(N)nc2ccc(-c3[nH]c(C(C)(C)C)nc3-c3ccc(F)cc3)nc21 [ralimetinib]
Summary of the method: as §1

[5] = compound: CC(C)(O)CC(=O)NCCn1ccc2ncnc(Nc3ccc(Oc4cccc(C(F)(F)F)c4)c(Cl)c3)c21
Summary of the method: as §1

[6] = compound: CC(C)C1=C2N=C(C=C(N2N=C1)NCC3=CC=CC=C3)NCCCCCCN
Summary of the method: as §1

[7] = compound: CC(C)C[C@@H](C=O)NC(=O)[C@H](CC(C)C)NC(=O)[C@H](CC(C)C)NC(=O)OCc1ccccc1
Summary of the method: as §1

[8] = compound: CC(C)N(C[C@H]1O[C@@H](n2cnc3c(N)ncnc32)[C@H](O)[C@@H]1O)[C@H]1C[C@@H](CCc2nc3cc(C(C)(C)C)ccc3[nH]2)C1 [pinometostat]
Summary of the method: as §1

[9] = compound: CC1=C(C(CC(=O)N1)C2=CC=C(C=C2)C(F)(F)F)C(=O)NC3=C(C=C4C(=C3)C=NN4)F
Summary of the method: as §1

[10] = compound: CC1=C(C2=C(C=C1)C(=O)C3=CC=CC=C3N2CCCN)C
Summary of the method: as §1

[11] = compound: CC1=C(C=C(C=C1)NC(=O)C2=CC(=CC=C2)C(C)(C)C#N)NC3=CC4=C(C=C3)N=CN(C4=O)C
Summary of the method: as §1

[12] = compound: CC1=C(C=C(C=C1)NC(=O)C2=CC(=CC=C2)N(C)C)NC(=O)C3=CC=C(C=C3)O
Summary of the method: as §1

[13] = compound: CC1=CC=C(C=C1)SC2=C3C=C(SC3=CN=C2)C(=O)N
Summary of the method: as §1

[14] = compound: CC1=NC(=CC=C1)C2=C(N=C(N2)C(C)(C)C)C3=CC4=NC=CN=C4C=C3
Summary of the method: as §1

[15] = compound: CCCCN(Cc1ccc(C(=O)NO)cc1)C(=O)Nc1ccccc1 [Nexturastat A]
Summary of the method: as §1

[16] = compound: CCCS(=O)(=O)Nc1ccc(F)c(C(=O)c2c[nH]c3ncc(-c4ccc(Cl)cc4)cc23)c1F [vemurafenib]
Summary of the method: as §1

[17] = compound: CCCS(=O)(=O)Nc1ccc(F)c(C(=O)c2c[nH]c3ncc(Cl)cc23)c1F
Summary of the method: as §1

[18] = compound: CCCc1cc(C)[nH]c(=O)c1CNC(=O)c1cc(-c2ccnc(N3CCN(C)CC3)c2)cc2c1cnn2C(C)C
Summary of the method: as §1

[19] = compound: CCN(CC)Cc1ccc2cc(COC(=O)Nc3ccc(C(=O)NO)cc3)ccc2c1 [givinostat]
Summary of the method: as §1

[20] = compound: CCN(CCCOc1ccc2c(Nc3cc(CC(=O)Nc4cccc(F)c4)[nH]n3)ncnc2c1)CCOP(=O)(O)O [barasertib]
Summary of the method: as §1

Measured: log2 fold change

NUP160 (UniProt Q12769)
Chain of UniProt Q12769 (Q12769 whole entry, looked up): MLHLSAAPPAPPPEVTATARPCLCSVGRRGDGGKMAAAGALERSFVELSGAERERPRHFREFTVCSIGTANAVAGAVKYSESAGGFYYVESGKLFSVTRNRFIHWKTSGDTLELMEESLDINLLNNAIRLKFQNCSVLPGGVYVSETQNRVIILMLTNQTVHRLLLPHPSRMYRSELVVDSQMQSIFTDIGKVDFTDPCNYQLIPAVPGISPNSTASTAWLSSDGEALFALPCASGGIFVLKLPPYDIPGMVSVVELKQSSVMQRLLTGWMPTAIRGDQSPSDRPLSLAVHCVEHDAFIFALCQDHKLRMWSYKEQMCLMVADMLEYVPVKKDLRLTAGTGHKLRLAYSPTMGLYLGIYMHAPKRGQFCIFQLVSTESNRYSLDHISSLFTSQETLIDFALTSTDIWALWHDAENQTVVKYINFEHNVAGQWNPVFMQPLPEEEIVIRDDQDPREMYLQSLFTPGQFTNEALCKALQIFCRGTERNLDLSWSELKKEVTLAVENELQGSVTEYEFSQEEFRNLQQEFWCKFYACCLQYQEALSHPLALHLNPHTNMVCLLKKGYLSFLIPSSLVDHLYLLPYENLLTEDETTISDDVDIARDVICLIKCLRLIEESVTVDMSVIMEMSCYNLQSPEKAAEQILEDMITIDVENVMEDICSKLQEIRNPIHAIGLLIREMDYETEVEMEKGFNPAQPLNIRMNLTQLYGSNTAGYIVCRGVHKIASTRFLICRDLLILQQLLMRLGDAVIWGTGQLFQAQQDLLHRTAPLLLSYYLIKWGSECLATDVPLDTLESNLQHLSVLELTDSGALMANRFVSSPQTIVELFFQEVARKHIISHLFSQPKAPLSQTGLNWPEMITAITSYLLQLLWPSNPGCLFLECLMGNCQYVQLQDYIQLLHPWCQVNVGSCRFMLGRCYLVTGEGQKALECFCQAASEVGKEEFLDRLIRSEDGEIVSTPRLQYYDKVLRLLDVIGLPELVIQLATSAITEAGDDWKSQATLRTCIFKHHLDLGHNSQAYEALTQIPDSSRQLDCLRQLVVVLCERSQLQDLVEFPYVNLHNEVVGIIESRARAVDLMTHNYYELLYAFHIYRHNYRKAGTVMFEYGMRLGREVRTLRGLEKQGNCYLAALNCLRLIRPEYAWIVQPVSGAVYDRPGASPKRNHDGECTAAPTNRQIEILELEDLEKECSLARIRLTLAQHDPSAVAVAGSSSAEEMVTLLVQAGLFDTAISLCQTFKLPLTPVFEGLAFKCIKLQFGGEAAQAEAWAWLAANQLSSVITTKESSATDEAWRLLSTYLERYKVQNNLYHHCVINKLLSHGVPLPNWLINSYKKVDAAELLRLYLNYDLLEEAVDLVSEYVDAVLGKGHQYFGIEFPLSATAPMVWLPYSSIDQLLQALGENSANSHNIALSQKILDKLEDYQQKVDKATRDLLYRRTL
inactive: [1] -0.03 | [2] -0.041 | [3] -0.13 | [4] -0.002 | [5] -0.032 | [6] -0.137 | [7] -0.01 | [8] 0.058 | [9] 0.001 | [10] -0.012 | [11] 0.006 | [12] 0.037 | [13] 0.023 | [14] 0.017 | [15] -0.037 | [16] -0.01 | [17] 0.083 | [18] 0.002 | [19] 0.018 | [20] 0.062

OTULIN (UniProt Q96BN8)
Chain of UniProt Q96BN8 (Q96BN8 whole entry, looked up): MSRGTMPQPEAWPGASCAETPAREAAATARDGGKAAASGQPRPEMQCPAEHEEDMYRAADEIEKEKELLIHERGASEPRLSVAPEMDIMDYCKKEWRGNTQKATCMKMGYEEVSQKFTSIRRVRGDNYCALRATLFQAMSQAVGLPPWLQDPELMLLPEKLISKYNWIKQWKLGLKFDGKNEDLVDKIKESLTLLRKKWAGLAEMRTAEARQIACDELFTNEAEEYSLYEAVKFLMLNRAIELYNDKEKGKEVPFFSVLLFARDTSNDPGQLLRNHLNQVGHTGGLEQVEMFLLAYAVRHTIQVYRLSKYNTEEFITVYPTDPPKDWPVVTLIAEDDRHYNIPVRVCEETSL
inactive: [1] 0.021 | [2] -0.025 | [3] -0.003 | [4] -0.01 | [5] -0.059 | [7] 0.024 | [8] 0.034 | [9] -0.02 | [10] 0.008 | [11] 0.03 | [12] 0.002 | [13] 0.035 | [14] 0.015 | [15] -0.17 | [16] -0.023 | [17] 0.171 | [18] -0.018 | [19] 0.039 | [20] 0.105
active: [6] -0.362

NSDHL (UniProt Q15738)
Chain of UniProt Q15738 (Q15738 whole entry, looked up): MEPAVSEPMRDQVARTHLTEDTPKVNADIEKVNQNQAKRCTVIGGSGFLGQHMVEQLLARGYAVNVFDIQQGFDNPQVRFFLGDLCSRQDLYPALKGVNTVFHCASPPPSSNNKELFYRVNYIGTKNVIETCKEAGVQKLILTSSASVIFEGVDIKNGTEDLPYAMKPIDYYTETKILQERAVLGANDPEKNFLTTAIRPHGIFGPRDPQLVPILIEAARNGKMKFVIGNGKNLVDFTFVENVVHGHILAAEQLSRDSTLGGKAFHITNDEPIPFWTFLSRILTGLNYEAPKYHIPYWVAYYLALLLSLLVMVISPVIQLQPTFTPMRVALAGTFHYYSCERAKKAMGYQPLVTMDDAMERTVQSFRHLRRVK
inactive: [1] 0.004 | [2] 0.193 | [3] -0.049 | [4] -0.01 | [5] 0.173 | [6] -0.084 | [7] -0.024 | [8] -0.078 | [9] -0.021 | [10] 0.056 | [11] 0.073 | [12] -0.005 | [13] 0.029 | [14] -0.001 | [15] -0.111 | [16] 0.07 | [17] -0.027 | [18] -0.031 | [19] -0.013 | [20] -0.004

OTUD4 (UniProt Q01804)
inactive: [1] 0.007 | [2] 0.008 | [3] -0.029 | [4] 0.1 | [5] 0.013 | [6] 0.035 | [7] 0.052 | [8] 0.128 | [9] -0.033 | [10] 0.244 | [11] -0.038 | [12] -0.017 | [13] -0.035 | [14] -0.069 | [15] 0.055 | [16] -0.016 | [17] 0.007 | [18] -0.03 | [19] 0.05 | [20] -0.083

NARS2 (UniProt Q96I59)
Chain of UniProt Q96I59 (Q96I59 whole entry, looked up): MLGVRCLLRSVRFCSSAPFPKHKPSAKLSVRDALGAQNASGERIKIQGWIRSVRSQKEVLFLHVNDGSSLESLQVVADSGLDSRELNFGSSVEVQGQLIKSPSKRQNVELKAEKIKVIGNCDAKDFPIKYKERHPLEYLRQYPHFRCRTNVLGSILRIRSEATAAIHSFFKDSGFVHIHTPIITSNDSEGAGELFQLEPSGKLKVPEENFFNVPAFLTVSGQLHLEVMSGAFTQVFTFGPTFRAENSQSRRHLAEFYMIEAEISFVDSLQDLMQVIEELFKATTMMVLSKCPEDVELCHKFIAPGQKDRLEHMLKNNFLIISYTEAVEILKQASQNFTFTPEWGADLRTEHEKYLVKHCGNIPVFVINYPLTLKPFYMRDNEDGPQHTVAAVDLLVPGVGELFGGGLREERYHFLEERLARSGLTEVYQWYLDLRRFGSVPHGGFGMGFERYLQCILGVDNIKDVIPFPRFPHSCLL
inactive: [1] 0.044 | [2] 0.03 | [3] 0.034 | [4] -0.034 | [5] -0.121 | [7] -0.019 | [8] -0.019 | [9] -0.002 | [10] -0.006 | [11] -0.016 | [12] 0.002 | [13] -0.011 | [14] 0.019 | [15] -0.071 | [16] -0.01 | [17] 0.038 | [18] -0.033 | [19] -0.076 | [20] 0.002
active: [6] -0.31

NMNAT1 (UniProt Q9HAN9)
Chain of UniProt Q9HAN9 (Q9HAN9 whole entry, looked up): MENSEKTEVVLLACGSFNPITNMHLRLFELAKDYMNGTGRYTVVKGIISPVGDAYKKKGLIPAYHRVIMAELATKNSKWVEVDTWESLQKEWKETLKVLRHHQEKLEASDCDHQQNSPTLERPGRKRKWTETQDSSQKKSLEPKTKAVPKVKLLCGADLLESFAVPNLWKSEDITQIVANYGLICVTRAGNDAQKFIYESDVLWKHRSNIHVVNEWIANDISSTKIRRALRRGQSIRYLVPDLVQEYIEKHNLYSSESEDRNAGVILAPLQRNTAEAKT
inactive: [1] -0.007 | [2] 0.073 | [3] 0.05 | [4] 0.18 | [5] 0.13 | [6] 0.093 | [7] 0.168 | [8] 0.429 | [9] 0.051 | [11] -0.079 | [12] 0.006 | [13] -0.09 | [14] -0.196 | [15] 0.132 | [16] -0.162 | [17] -0.139 | [18] 0.178 | [19] 0.042 | [20] -0.064
active: [10] -0.674

NOL11 (UniProt Q9H8H0)
Chain of UniProt Q9H8H0 (Q9H8H0 whole entry, looked up): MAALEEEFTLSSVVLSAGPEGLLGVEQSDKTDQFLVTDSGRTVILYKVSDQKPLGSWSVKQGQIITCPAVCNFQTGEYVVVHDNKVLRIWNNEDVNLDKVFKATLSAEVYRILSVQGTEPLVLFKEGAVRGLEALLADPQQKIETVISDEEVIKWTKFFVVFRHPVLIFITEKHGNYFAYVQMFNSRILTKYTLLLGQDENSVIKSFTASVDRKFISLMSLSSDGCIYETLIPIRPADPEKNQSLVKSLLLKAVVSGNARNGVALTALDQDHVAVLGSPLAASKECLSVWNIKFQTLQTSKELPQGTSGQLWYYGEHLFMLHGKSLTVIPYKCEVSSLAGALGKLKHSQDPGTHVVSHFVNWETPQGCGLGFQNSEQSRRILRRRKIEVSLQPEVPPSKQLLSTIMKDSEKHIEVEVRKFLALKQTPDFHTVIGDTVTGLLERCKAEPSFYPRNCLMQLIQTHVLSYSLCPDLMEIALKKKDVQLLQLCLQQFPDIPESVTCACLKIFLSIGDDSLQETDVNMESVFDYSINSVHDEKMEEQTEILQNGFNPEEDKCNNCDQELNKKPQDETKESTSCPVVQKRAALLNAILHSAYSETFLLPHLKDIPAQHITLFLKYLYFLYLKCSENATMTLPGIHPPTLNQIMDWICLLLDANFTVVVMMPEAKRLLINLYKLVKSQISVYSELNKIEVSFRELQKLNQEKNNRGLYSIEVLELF
inactive: [1] 0.036 | [2] 0.031 | [3] 0.002 | [4] -0.028 | [5] 0.037 | [6] 0.21 | [7] -0.017 | [8] -0.014 | [9] -0.002 | [11] -0.023 | [12] 0.029 | [13] 0.004 | [14] 0.013 | [15] -0.024 | [16] -0.026 | [17] 0.003 | [18] -0.016 | [19] 0.015 | [20] -0.021
active: [10] 0.304

PACS1 (UniProt Q6VY07)
Chain of UniProt Q6VY07 (Q6VY07 whole entry, looked up): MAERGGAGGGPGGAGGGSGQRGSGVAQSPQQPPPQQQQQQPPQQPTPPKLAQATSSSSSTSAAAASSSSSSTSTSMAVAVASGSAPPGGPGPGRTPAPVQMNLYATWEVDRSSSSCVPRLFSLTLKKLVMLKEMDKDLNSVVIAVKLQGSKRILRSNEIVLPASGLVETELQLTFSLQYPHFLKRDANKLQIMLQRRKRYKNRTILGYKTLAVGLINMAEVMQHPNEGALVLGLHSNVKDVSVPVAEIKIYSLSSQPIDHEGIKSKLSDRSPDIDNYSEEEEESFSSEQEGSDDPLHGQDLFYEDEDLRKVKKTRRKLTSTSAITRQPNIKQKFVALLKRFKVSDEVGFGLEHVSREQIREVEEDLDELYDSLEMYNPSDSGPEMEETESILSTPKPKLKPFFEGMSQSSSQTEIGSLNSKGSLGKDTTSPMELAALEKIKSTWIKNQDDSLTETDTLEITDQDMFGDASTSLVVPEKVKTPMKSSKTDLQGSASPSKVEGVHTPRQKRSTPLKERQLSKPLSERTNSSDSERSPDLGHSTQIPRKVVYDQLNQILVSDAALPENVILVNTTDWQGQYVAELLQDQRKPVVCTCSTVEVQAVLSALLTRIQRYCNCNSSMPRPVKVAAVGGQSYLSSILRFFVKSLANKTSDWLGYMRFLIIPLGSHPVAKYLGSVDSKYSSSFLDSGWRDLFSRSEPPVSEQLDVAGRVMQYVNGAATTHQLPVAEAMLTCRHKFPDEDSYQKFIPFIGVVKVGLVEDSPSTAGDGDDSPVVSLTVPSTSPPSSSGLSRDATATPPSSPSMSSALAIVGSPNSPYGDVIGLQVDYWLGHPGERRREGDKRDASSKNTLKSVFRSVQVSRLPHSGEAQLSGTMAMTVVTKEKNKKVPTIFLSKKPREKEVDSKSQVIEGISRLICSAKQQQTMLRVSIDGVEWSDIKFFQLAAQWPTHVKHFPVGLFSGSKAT
inactive: [1] -0.002 | [2] -0.016 | [4] -0.024 | [5] -0.014 | [6] -0.011 | [7] 0 | [8] -0.029 | [9] -0.098 | [10] -0.007 | [11] -0.001 | [12] -0.031 | [13] -0.021 | [14] 0.087 | [15] 0.023 | [16] 0.021 | [17] 0.023 | [18] 0.092 | [19] 0.004 | [20] 0.039
active: [3] -0.297
